aSyn 5UTR act – Activators working through SNCA 5'UTR binding (MLPCN); alpha-synuclein 5'UTR reporter, activators screen; activity score, % (tested at 7.5 µM), hits read low; 7.1% of 300,000 active; in the data active = activity score below about -60%
* hit, by the source's call. Not all results are given here.

SMILES	aSyn 5UTR act
Cc1ccc(NC(=O)C(=O)NC2CCCCC2)cc1	-149.3*
Cc1occc1C(=O)NCCc1cccc(Cl)c1	-81.5*
CCN(CC)c1ccc(/C=N/NC(=O)Cc2cccs2)c(O)c1	59.9
O=C(O)CSCC(=O)Nc1ccc(C2CCCCC2)cc1	108.1
CC(C)CC(=O)NC(c1cccs1)c1ccc2cccnc2c1O (configuration not stated)	74.0
CCc1sc(C(=O)Nc2cccc(C(C)=O)c2)cc1C	-77.4*
COC(=O)CCn1nnc(-c2ccc(C(C)C)cc2)n1	119.1
Clc1ccc(OCc2cn3ccccc3n2)c2ncccc12	-158.1*
Oc1ccccc1-c1cc(-c2cccc(F)c2)n[nH]1	-233.9*
Cc1cc(CC(C)C)n(-c2nc3ccccc3c(=O)n2OCc2ccccc2)n1	-74.7*
COc1cc2c(C)nc3c(cnn3-c3ccccc3)c2cc1OC	-240.5*
N/C(=N\OC(=O)c1ccoc1)c1ccc(Br)cc1	-111.1*
CC(=O)Oc1ccc2cc(-c3ccccc3)c(=O)oc2c1	-162.5*
c1ccc(-c2csc(N3CCSCC3)n2)cc1	-90.3*
Oc1cccc2ccc(Nc3ccccn3)nc12	98.4
Oc1ccc(-c2nccc(-c3ccc(F)cc3)n2)cc1	-143.9*
Oc1ccc2ccccc2c1N=Nc1ccccn1	74.7
CC(C)C(=O)Nc1ccc(C(=O)c2ccccc2)cc1	-87.6*
Cc1c(C(=O)Nc2nc3ccccc3[nH]2)cccc1[N+](=O)[O-]	-166.9*
COc1cc(C2Nc3cc(Cl)c(S(N)(=O)=O)cc3S(=O)(=O)N2)ccc1OCc1ccccc1 (configuration not stated)	-147.0*
COc1ccc(N2CCN(C(=O)CSc3ncccc3-c3nc4ccccc4[nH]3)CC2)cc1	-114.1*
C#CCn1c(=NC(=O)c2ccc(Cl)s2)sc2cccc(OC)c21	-79.0*
O=C(Nc1cccnc1)c1sc2cccc(F)c2c1Cl	-166.2*
Cc1ccc(C(=O)Cn2c(-c3ccccc3)noc2=O)cc1	-99.8*
Cc1csc(NC(=O)Cc2c[nH]c3ccccc23)n1	-94.6*
SMILES	aSyn 5UTR act
COc1nc(Nc2nc3ccccc3c(=O)[nH]2)nc2ccc(C)cc12	89.9
Cc1csc(N/N=C/c2c(F)cccc2Cl)n1	-74.2*
Cc1cc(=O)oc2cc(NC(=O)c3cc4ccccc4o3)ccc12	-93.7*
CCOc1cccc(Nc2ccc([N+](=O)[O-])cn2)c1	-101.6*
COc1ccc(NC(=O)/C=C/c2ccco2)cn1	-237.3*
CC(C)C(=O)Nc1ccc(NC(=O)c2cccs2)cn1	-131.8*
O=C(c1cc2ccccc2oc1=O)N(Cc1ccccc1F)C1CCS(=O)(=O)C1 (configuration not stated)	-95.4*
COc1ccc(NC(=O)c2ccco2)c(OC)c1	-128.3*
COc1cccc(C2=CC(c3cc(OC)ccc3OC)n3nnnc3N2)c1 (configuration not stated)	-165.0*
O=c1c(/C=C(\O)c2ccccc2)nc2ccccc2n1-c1ccccc1	-127.0*
CC(Cc1ccccc1)NC(=O)c1ccc([N+](=O)[O-])cc1 (configuration not stated)	-89.8*
Cc1ccc(-c2csc(C(C#N)=C3CCCC3)n2)cc1	-236.3*
COc1ccc(CCNC(=O)C2CC(c3ccccc3[N+](=O)[O-])=NO2)cc1 (configuration not stated)	-95.0*
CC(C)CN=c1cc(-c2ccccc2)oc2ccc(Cl)cc12	-123.3*
O=c1[nH]c(CN2CCN(C/C=C/c3ccccc3)CC2)nc2ccccc12	-71.6*
O=[N+]([O-])c1nn(-c2ccc3c(c2)OCCO3)n(O)c1=NCc1ccccc1Cl	-95.2*
CCOC(=O)c1cccc(S(=O)(=O)N(CCO)Cc2cc3cc(OC)c(OC)cc3[nH]c2=O)c1	-71.6*
Cc1cc(C(=O)COC(=O)c2ccc[nH]c2=O)c(C)n1C1CC1	-99.1*
CCOCCCNc1ccc(-c2ccccc2)nn1	-159.0*
O=C(Nc1ccccc1)c1cnc2ccccc2n1	-116.0*
Cc1ccc(NN=C2c3ccccc3-c3ccccc32)cc1	-211.8*
COc1ccc(NC(=O)Cn2nnc(-c3ccccc3NS(=O)(=O)c3ccc(OC)cc3)n2)cc1	106.5
N#C/C(=C\c1ccc(O)c([N+](=O)[O-])c1)c1nc2ccccc2s1	-66.4*
CCOC(=O)C1(Cc2cccc(OC)c2)CCCN(C(=O)c2ccccc2C)C1 (configuration not stated)	-84.4*
Cc1ccc(C(=O)N(CCN2CCCCC2)CC2CCCN(C3CCCC3)C2)s1 (configuration not stated)	-76.6*
SMILES	aSyn 5UTR act
CC(=O)c1cnc(Nc2ccc(C)cc2)s1	-121.7*
O=C(Nc1ccc2nc(-c3ccccc3)oc2c1)c1ccco1	-226.8*
O=c1cc(NCCc2ccccc2)c2ccccc2o1	-130.4*
CCc1ccc(NC(=O)c2cccnc2)cc1	-78.8*
CC(=O)Nc1ccc(-c2csc(Nc3cccc(C)n3)n2)cc1	-181.7*
N/C(=N\OC(=O)c1ccc(Br)cc1)c1ccncc1	-109.9*
COc1ccccc1NC(CC(=O)c1ccccc1)C(=O)OCC(=O)c1ccc(C)c(C)c1 (configuration not stated)	-127.2*
COc1ccc(/C(O)=C2/C(=O)C(=O)N(c3ccccn3)C2c2ccc(C(C)C)cc2)cc1 (configuration not stated)	-121.8*

Bioassay records (PubChem BioAssay)
